GoLoco inh red: inhibitors of human Gai1-RGS12 GoLoco interaction (red fluorophore) | P63096 | Gai1:RGS12 GoLoco peptide FP, rhodamine, 10 min | Potency, µM (series often up to 61.6 µM), most hits filed as inhibitors | hit rate 0.44% among 230,000 | AID 880; active means well fitted inhibition curve with a large enough effect, not every such curve was filed as active; inactive means no such curve, though single readings can be large or run the other way; further: nearly all actives have a fitted effect of over 30% in size
PI4K2A inh: inhibitors of human PI4K2A; purified PI4K2A, ADP-Glo luminescence, 1 h; stronger effect = lower value; Q9BTU6; AID 1346378; activity change, negative = inhibition, % at 76.9 µM; hit rate 0.13% among 420,000; in the data active means activity change below about -50%; inconclusive means mostly about -30% to -49%
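PI4K2A activity was measured by ADP-Glo luminescence: enzyme (4 ug/mL stock) and phosphatidylinositol (1.2 mM stock) in Tris pH 7.5/MgCl2/EGTA/Triton X-100 buffer were reacted with ATP (300 microM stock) for one hour at ambient temperature.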
KAT2A inh: blocks human GCN5L2 histone acetyltransferase; Potency, µM (top dose mostly 58.9 µM), hits mostly inhibitors; GCN5L2 HAT assay, ThioGlo1 CoA-SH fluorescence; hit rate 0.21% among 390,000; Q92830
Target sequence (Q92830 whole entry, looked up): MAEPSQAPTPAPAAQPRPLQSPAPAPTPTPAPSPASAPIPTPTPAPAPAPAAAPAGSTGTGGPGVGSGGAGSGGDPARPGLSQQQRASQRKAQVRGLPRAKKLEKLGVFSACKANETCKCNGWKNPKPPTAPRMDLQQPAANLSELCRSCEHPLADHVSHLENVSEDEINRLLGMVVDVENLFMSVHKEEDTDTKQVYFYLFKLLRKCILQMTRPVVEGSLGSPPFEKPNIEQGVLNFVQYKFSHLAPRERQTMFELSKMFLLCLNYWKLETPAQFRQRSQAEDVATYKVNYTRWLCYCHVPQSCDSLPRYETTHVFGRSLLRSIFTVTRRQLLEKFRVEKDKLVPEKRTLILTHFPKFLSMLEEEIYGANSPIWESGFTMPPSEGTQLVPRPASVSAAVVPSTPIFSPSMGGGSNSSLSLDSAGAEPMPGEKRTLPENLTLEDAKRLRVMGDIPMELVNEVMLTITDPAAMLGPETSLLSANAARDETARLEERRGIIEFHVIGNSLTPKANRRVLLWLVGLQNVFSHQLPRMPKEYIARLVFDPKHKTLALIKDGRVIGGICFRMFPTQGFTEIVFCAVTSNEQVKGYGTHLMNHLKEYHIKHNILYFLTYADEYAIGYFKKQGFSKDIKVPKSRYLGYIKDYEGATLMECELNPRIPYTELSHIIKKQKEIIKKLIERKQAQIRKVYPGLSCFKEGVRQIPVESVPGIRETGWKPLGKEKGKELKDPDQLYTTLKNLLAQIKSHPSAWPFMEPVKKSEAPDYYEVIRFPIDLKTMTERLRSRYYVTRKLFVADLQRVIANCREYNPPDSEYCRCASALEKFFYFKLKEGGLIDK
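Free CoA generated was detected with ThioGlo1 (50uM) fluorescence at Ex340nm/Em540nm, read immediately and after 20 min at room temperature. Enzyme, 20 nM in HEPES pH 7.5 buffer, saw compounds 15 min before adding 75uM H3(1-25) peptide and 70uM acetyl-CoA.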
Tb PGK inh: inhibitors of T. brucei phosphoglycerate kinase; PGK/GAPDH coupled, Kinase-Glo luminescence, 60 min; hit rate 0.043% among 380,000; Potency, µM (series often up to 57.5 µM), actives largely listed as inhibitors; AID 602233; P07378; further: nearly all actives have a fitted effect of over 60% in size
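Luminescent ATP detection (Kinase-Glo Plus) follows a 60-minute room-temperature incubation, with wells lacking PGK as controls. Buffer: 100 mM TEA (pH 7.6), 5 mM MgCl2, 0.01% Tween-20. Coupling enzyme GAPDH (100 nM final) supplies unstable 1,3-BPG in-well.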
PI5P4K alpha inh: inhibitors of human PI5P4K alpha. PI5P4Kalpha enzyme, ADP-Glo luminescence, 60 min; stronger effect = lower value. max response, %. hit rate 1.2% among 330,000; active means max response of -50% or lower; inconclusive means between -30% and -50%; inactive means -30% or higher; further: value at the top dose of about 77 µM
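Reactions run in 0.038 M HEPES pH 7.4, 0.28 mM EGTA, 0.1% CHAPS and 5% DMSO, with PI5P4Kalpha, substrate, compound and 5 microM ATP final, one hour at room temperature. Readout is ADP-Glo luminescence.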
Pin1 inh: human Pin1 inhibition; Pin1 FP peptide displacement, HiFluor488, 10 min; Potency, µM (doses to about 115 µM), actives largely listed as inhibitors; hit rate 0.009% among 390,000; AID 504891; active means well fitted inhibition curve with a large enough effect in the polarisation, with a control signal flat, not every such curve was filed as active; inconclusive means small, poorly fitted or top-dose-only effect, or effect the other way, or a change in a side signal; inactive means no such curve, though single readings can be large or run the other way; the % refers to the polarisation
ADP-Glo interf: interferes with ADP-Glo detection without enzyme present. shares compounds with PI5P4K alpha inh. ADP-Glo detection counter-screen, luciferase luminescence, no enzyme. Potency, µM (highest dose often 76.9 µM), usual class: inhibitors. 1,100 tested, under 10 active. AID 743285
A number is an active result; – = inactive; ? = inconclusive; · = no result shown; [ ] = remark or other dose. Only some compounds are listed: those with a hit (about 1.2% of all), similar ones and a draw of the others. Unless noted, the call rests on the fitted dose curve; in most records, active means well fitted curve in the direction sought with a large enough effect; inconclusive means small, poorly fitted or top-dose-only effect, or another doubt; inactive means no such curve, though single readings can be large; an effect the other way counts as inactive or inconclusive.

SMILES	GoLoco inh red	PI4K2A inh	KAT2A inh	Tb PGK inh	PI5P4K alpha inh	Pin1 inh	ADP-Glo interf
CC(C)NC(=O)c1onc(CSc2ccccc2F)c1C(=O)O	–	–	–	–	-66	–	–
O=C(c1ccco1)N1CCN(c2ncccn2)CC1	–	–	–	–	–	–	·
O=C1Nc2ccc(S(=O)(=O)NCc3ccccn3)c3cccc1c23	–	–	–	–	-60	–	–
O=C(O)c1cccc(NC(=O)c2cn(-c3ccccc3)nc2-c2cc3ccccc3o2)c1	–	–	–	–	-53	·	–
Cc1cccc(NC(=O)CSc2nc3[nH]c(=O)cc(O)c3s2)c1	·	–	–	–	-53	–	–
CCN(CC)C(=O)CC(c1cc(OC)c(OC)c(OC)c1)c1c(OC)cc(OC)c2c(-c3ccccc3)cc(=O)oc12 (stereo unspecified)	–	–	–	?	-56	?	–
CCN(CC)C(=O)COC(=O)c1cc(-c2ccc(OC)cc2)nc2ccccc12	–	–	–	–	·	–	·
CCCCOc1ccc(S(=O)(=O)NC(=O)C2(C)CCN2C(=O)CCc2ccccc2)cc1 (stereo unspecified)	·	–	·	·	-53	·	–
Cc1cc(C)c2nc(N(Cc3cccnc3)C(=O)CCOc3ccccc3)sc2c1	·	–	–	–	·	–	·
CC(=Cc1ccccc1)C=C1SC(=S)N(CCCC(=O)Nc2ccc(C(=O)O)cc2)C1=O	·	–	·	·	?	·	·
Cc1c(C(=O)N2CCN(C)CC2)oc2ccc(Br)cc12	·	–	–	–	–	–	·
O=C(Nc1nc(-c2ccco2)c(-c2ccco2)s1)c1ccc(F)cc1F	·	?	?	–	-64	?	–
COc1cc2nc(Nc3ccc(C)c(Cl)c3)nc(N)c2cc1OC	·	–	–	–	-60	?	–
COc1ccc(C(=O)Nc2ccc(OCc3cc(=O)n4ccsc4n3)cc2)cc1OC	·	–	–	–	·	–	·
O=S(=O)(Nc1ccccc1N1CCCCC1)c1ccc(Cl)s1	–	–	–	–	-55	–	–
CCOC(=O)c1c(-n2cnnn2)sc2c1CCCC2	–	–	–	–	–	–	·
CCCc1cc(=O)[nH]c(SCC(=O)Nc2sc3c(c2C#N)CCC(C)C3)n1 (stereo unspecified)	–	–	–	–	-54	?	–
COc1cc2c(-c3cc(F)cc(F)c3)c(-c3ccsc3)oc(=O)c2cc1OC	·	–	–	–	–	–	·
Cc1nnc(SCC(=O)Nc2sc3c(c2C(N)=O)CCC(C)C3)[nH]c1=O (stereo unspecified)	·	–	–	–	-54	–	–
Cc1nn2c(=O)[nH]cnc2c1Cl	·	–	·	–	-59	·	–
O=C(/C=C/c1ccccn1)c1cc(Br)ccc1O	–	–	–	–	–	–	·
CCC(C)c1nc2ccsc2c(N2CCOC2=O)c1-c1ccccc1 (stereo unspecified)	·	–	·	–	-54	–	–
O=C1c2ccccc2C(=O)c2c(Nc3ccc4c5c(cccc35)C(=O)c3ccccc3-4)cccc21	–[14.2 µM]	·	·	·	·	·	·
O=C(O)C1Nc2c(C(F)(F)F)ccc(Cl)c2C2C=CCC12 (stereo unspecified)	·	–	–	–	–	·	·
COc1cc(/C=N/OCC(=O)NC23CC4CC(CC(C4)C2)C3)ccc1OCc1ccccc1	·	–	–	–	–	–	·
SMILES	GoLoco inh red	PI4K2A inh	KAT2A inh	Tb PGK inh	PI5P4K alpha inh	Pin1 inh	ADP-Glo interf
Clc1ccc(CN2CCSCC2)c(Cl)c1	·	–	–	–	–	–	·
CCCCNC(=O)c1onc(CSc2ccc(OC)cc2)c1C(=O)O	–	–	–	–	-50	–	–
Cc1sc(NC(=O)c2sc3nc4c(C)cccc4cc3c2N)c(C#N)c1C	–	–	–	–	-63	?	–
O=C(N/N=C/c1ccccc1O)NC12CC3CC(CC(C3)C1)C2	·	–	–	–	–	–	·
COc1ccc2nc(Nc3sc4c(c3C(N)=O)CCCC4)sc2c1	–	–	–	–	-70	–	–
CC(C)NC(=O)c1ccc2c3n(nc2c1)-c1ccccc1CO3	–	-63	–	?	-52	–	?

High-throughput results (PubChem)
